Shown are actives, neighbours in structure and some others; about 3.4% of the full set was active somewhere.
PKM2 activator: qHTS Assay for Activators of Human Muscle isoform 2 Pyruvate Kinase | Pyruvate kinase PKM (Homo sapiens), P14618 | purified PKM2, Kinase-Glo ATP luminescence, activation; response scale: 0% is enzyme alone, no compound | Potency, µM (highest dose often 57.5 µM), for the others: at the highest dose activation, usual class: activators | 0.34% of 260,000 active | AID 1631, 2009; further: on the % scale 0 is the no-effect control and ±100 the full control effect; nearly all actives have a fitted effect of over 55% in size
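Purified hPK-M2 (>95%) run at intermediate activity with 0.1 mM ADP and 0.5 mM PEP in 50 mM imidazole pH 7.2, KCl, MgCl2; 1 h room temperature. ATP formed read by Kinase-Glo luminescence; normalized to uninhibited and no-enzyme controls.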
GLS inh: qHTS for Inhibitors of Glutaminase (GLS); 0.21% of 410,000 active; Potency, µM (top dose mostly 45.5 µM), without a hit: top-dose activity change, negative = inhibition, usual class: inhibitors; GLS enzymatic activity, qHTS titration; further: on the % scale 0 is the no-effect control and ±100 the full control effect
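hKGA in 45 mM KH2PO4 pH 8.2, 0.02% Tween-20 with pin-transferred compounds; 1 mM L-glutamine (stock) plus glutamate oxidase/HRP/Amplex Red coupling added. Fluorescence read initially and after 30 min at RT.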
Mito fusion act: qHTS Assay for Small Molecule Inhibitors of Mitochondrial Division or Activators of Mitochondrial Fusion. S. cerevisiae fusion-defective mutant growth rescue, CellTiterGlo 48 h. Potency, µM (highest dose often 46.1 µM), inactives show at the top dose growth rescue (activation), most hits filed as activators. 0.23% of 320,000 active; further: % of control where 0% means no effect; nearly all actives have a fitted effect of over 45% in size
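Read-out: ATP-based luminescence (CellTiterGlo, 10 min ambient) reporting growth of fusion-defective ts yeast after 48 hours at 37C on glycerol/ethanol YPEG medium in the presence of compound.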
GCN5L2 inh: qHTS Assay for Inhibitors of GCN5L2; Histone acetyltransferase KAT2A (Homo sapiens), Q92830; Potency, µM (top dose mostly 58.9 µM), without a hit: top-dose activity change, negative = inhibition, usual class: inhibitors; 0.21% of 390,000 active; AID 504327, 2011; GCN5L2 HAT assay, ThioGlo1 CoA-SH fluorescence; further: on the % scale 0 is the no-effect control and ±100 the full control effect
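Preincubate 20nM GCN5L2 with compound 15 min, RT → add 50uM ThioGlo1 + 75uM H3(1-25) + 70uM acetyl-CoA → read fluorescence 0 and 20 min. Primary qHTS; fluorescent artifacts likely.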
VDR inhibitor: Inhibitors of the vitamin D receptor (VDR): qHTS; Vitamin D3 receptor (Homo sapiens), P11473; VDR-SRC2-3 peptide fluorescence polarization, 2 h; Potency, µM, for inactives: max response, negative = inhibition, most hits filed as inhibitors; 0.93% of 400,000 active; further: on the % scale 0 is the no-effect control and ±100 the full control effect
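Two reagent solutions held at 4 deg C in the dark were dispensed, compounds pinned at 23 nl, and the mixture incubated 2 h at room temperature. Read-out: fluorescence polarization of VDR–SRC2-3 peptide binding.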
PLK1 PBD block: qHTS for Inhibitors of PLK1-PDB (polo-like kinase 1 - polo-box domain): Primary Screen | Plk1 PBD binding of FITC phosphopeptide, fluorescence polarization | Potency, µM, inactives show max response, negative = inhibition, hits mostly inhibitors | 2.8% of 360,000 active | Serine/threonine-protein kinase PLK1 (Homo sapiens), P53350; further: series mostly up to about 57 µM; on the % scale 0 is the no-effect control and ±100 the full control effect; nearly all actives have a fitted effect of over 65% in size
Target sequence (P53350 whole entry, looked up, the tested form may be a part): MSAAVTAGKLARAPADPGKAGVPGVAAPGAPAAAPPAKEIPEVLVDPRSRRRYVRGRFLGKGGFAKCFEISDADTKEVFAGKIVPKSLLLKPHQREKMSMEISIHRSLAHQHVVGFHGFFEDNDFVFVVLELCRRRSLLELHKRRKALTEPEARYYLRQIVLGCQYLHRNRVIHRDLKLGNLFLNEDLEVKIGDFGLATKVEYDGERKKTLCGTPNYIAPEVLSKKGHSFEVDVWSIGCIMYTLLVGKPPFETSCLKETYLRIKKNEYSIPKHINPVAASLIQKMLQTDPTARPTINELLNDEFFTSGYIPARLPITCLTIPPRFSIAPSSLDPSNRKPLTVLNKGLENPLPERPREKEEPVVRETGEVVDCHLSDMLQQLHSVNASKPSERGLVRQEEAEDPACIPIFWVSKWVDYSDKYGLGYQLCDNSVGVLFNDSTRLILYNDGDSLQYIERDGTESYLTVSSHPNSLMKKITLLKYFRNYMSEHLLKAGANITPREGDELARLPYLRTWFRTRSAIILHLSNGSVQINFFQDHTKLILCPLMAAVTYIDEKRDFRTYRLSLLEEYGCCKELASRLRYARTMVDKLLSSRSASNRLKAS
VDR confirm: qHTS for Inhibitors of the vitamin D receptor (VDR): Hit Validation in Primary Screen; 89% of 840 active; shares compounds with VDR inhibitor; Potency, µM, actives largely listed as inhibitors; AID 602199, 2012; VDR-coactivator inhibition assay, qHTS confirmation
VDR FP fluor: qHTS for Inhibitors of the vitamin D receptor (VDR): Hit Validation using a Fluorescein Assay. shares compounds with VDR inhibitor. VDR-coactivator binding, fluorescein fluorescence polarization. Potency, µM (highest dose often 57.1 µM), without a hit: top-dose activity change, negative = inhibition, hits mostly inhibitors. 48% of 840 active
VDR bla: qHTS for Inhibitors of the vitamin D receptor (VDR): Hit Validation using a Beta-Lactamase Assay | shares compounds with VDR inhibitor | VDR beta-lactamase reporter cells, FRET ratio; cells co-treated with VDR agonist LG190178 | Potency, µM (titrated, usually from 46.1 µM), for the others: at the top dose activity change, negative = inhibition, hits mostly inhibitors | 23% of 840 active | AID 602202, 2012; further: on the % scale 0 is the no-effect control and ±100 the full control effect
VDR cytotox: qHTS for Inhibitors of the vitamin D receptor (VDR): Hit Validation using a Cytotoxicity Assay; AID 602204, 2012; shares compounds with VDR inhibitor; cytotoxicity counter-screen, cell viability, qHTS; 18% of 840 active; Potency, µM (series often up to 48.3 µM), for the others: at the highest dose activity change, negative = cytotoxicity, actives largely listed as cytotoxic;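 further: plate controls were DMSO for no effect and high-concentration cycloheximide for full effect; nearly all actives have a fitted effect of over 75% in size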
TbPYK confirm: qHTS of Trypanosoma Brucei Inhibitors: Confirmatory Assay for Cherry-picked Compounds; shares compounds with PLK1 PBD block; recombinant TbPYK, Kinase-Glo ATP luminescence; Potency, µM (top dose mostly 76.9 µM), inactives show top-dose activity change, negative = inhibition, hits mostly inhibitors; 67% of 890 active; AID 720569, 2013; further: on the % scale 0 is the no-effect control and ±100 the full control effect; nearly all actives have a fitted effect of over 70% in size
TbPYK orthogonal: qHTS of Trypanosoma Brucei Inhibitors: Orthogonal Assay for Cherry-picked Compounds. shares compounds with PLK1 PBD block. recombinant TbPYK, ADP-Glo luminescence, 60 min. Potency, µM (titrated, usually from 76.9 µM), without a hit: at the top dose activity change, negative = inhibition, most hits filed as inhibitors. 62% of 890 active. AID 720584, 2013; further: on the % scale 0 is the no-effect control and ±100 the full control effect; nearly all actives have a fitted effect of over 75% in size
* hit, by the source's call; ? = inconclusive; · = not tested or not shown. The call rests on the fitted dose curve; in most records, active means well fitted curve in the direction sought with a large enough effect; inconclusive means small, poorly fitted or top-dose-only effect, or another doubt; inactive means no such curve, though single readings can be large; an effect the other way counts as inactive or inconclusive. Potency means the concentration at half of the fitted maximal effect.

SMILES	PKM2 activator	GLS inh	Mito fusion act	GCN5L2 inh	VDR inhibitor	PLK1 PBD block	VDR confirm	VDR FP fluor	VDR bla	VDR cytotox	TbPYK confirm	TbPYK orthogonal
CNC(=O)C(N)CSC(C)C1=C(C)c2cc3[n-]c(cc4nc(cc5[n-]c(cc1n2)c(C)c5CCC(=O)O)C(CCC(=O)O)=C4C)c(C)c3C(C)SCC(N)C(=O)NC.[Fe+2] (stereo not given)	·	-6%	·	-3%	1%	·	·	·	·	·	·	·
CCC(=O)NC1=C(Cl)C(=O)C(NC(=O)CC)=C(Cl)C1=O	-84%	?	-3%	28µM*	14µM*	1.7µM*	6.7*	5µM*	15µM*	13µM*	0.25µM*	0.4µM*
CCC(=O)N(CC)C1=C(O)c2ccccc2C(=O)C1=O	?	8%	1%	10%	79µM*	24µM*	?	?	?	?	-98%	25µM*
O=C(O)/C=C/C(=O)c1ccc2c(c1)NC(=O)CO2	?	0%	9%	-12%	22µM*	?	9.5*	?	11%	10%	16µM*	16µM*
Cc1cccc2cc3c(nc12)SC(=NCC1CCCO1)N(Cc1ccco1)C3 (stereo not given)	11µM*	1%	9%	-22%	?	24µM*	14*	6.3µM*	21µM*	?	?	32µM*
Cc1cccc(C(=O)Oc2csc(=S)n2C(=O)c2cccc(C)c2)c1	-58%	?	12%	-14%	?	4.7µM*	8.9*	2.8µM*	4%	3%	1.3µM*	2.5µM*
CCC(=O)N[C@H]1C=C[C@H](CC(=O)OC)O[C@@H]1CO	·	·	·	·	·	-10%	·	·	·	·	·	·
Cc1ccc(-c2cc(C(=O)O)c3cc(Br)ccc3n2)o1	25%	-13%	0%	?	32µM*	12µM*	27*	?	33%	13%	11µM*	14µM*
O=C(O)CCc1ccc(-c2ccc(Cl)cc2)o1	?	-1%	1%	-9%	?	?	·	·	·	·	?	?
O=C(NCc1ccc(F)cc1)c1ccc(CS(=O)(=O)c2ccc(Cl)cc2)o1	·	-14%	4%	-7%	-3%	·	·	·	·	·	·	·
O=C1N=c2ccccc2=C1c1c(O)n(-c2cccc(F)c2)[nH]c1=O	?	?	-1%	-24%	71µM*	5.3µM*	6*	?	-2%	-2%	3.5µM*	7.9µM*
CCN(CC)CCn1c(=N)n(CCOc2ccccc2Cl)c2ccccc21	·	4%	·	-4%	-9%	·	·	·	·	·	·	·
COc1cc2c(cc1OC)-c1c(oc3cc(O)cc(O)c3c1=O)CO2	·	·	·	-9%	?	·	·	·	·	·	·	·
O=[N+]([O-])c1ccccc1-c1ccc(C(=S)N2CCCC2)o1	7%	19%	7%	-26%	40µM*	2.7µM*	21*	?	5%	2%	18µM*	32µM*
CCOC(=O)/C(=C/c1ccc(F)cc1)NC(C)=O	-5%	-4%	-4%	0%	-18%	4%	·	·	·	·	·	·
Cc1c(CCC(=O)O)c(=O)oc2cc(OCc3ccccc3Br)ccc12	·	1%	22%	-6%	-9%	?	·	·	·	·	·	·
CC1(C)CC(=O)C(C(C2=C(O)CC(C)(C)CC2=O)c2ccc(Br)s2)C(=O)C1 (stereo not given)	?	-16%	-1%	-7%	10µM*	1.9µM*	4.2*	2.8µM*	-12%	?	14µM*	28µM*
CCN(CC)CCn1c(NCc2cccc(OC)c2)nc2ccccc21	10%	48%	-6%	-6%	1%	-6%	·	·	·	·	·	·
CC(C)C(=NO)c1ccccc1	·	-7%	·	·	-5%	-6%	·	·	·	·	·	·
Cc1c(C)c2c(c(C)c1OC(=O)CCC(=O)OCCO)CC[C@](C)(CCC[C@H](C)CCC[C@H](C)CCCC(C)C)O2	·	-2%	·	·	·	·	·	·	·	·	·	·
Cc1ccc2cc(CN(CC(C)C)C(=O)C3CCCO3)c(=O)[nH]c2c1 (stereo not given)	-14%	0%	1%	-2%	3%	-8%	·	·	·	·	-20%	-28%
CC1(C)CC(=O)C2=C(C1)OC1=C(C(=O)CC(C)(C)C1)C2c1ccc(O)cc1O	?	40%	-1%	-14%	8.9µM*	3.5µM*	6.7*	?	16µM*	?	28µM*	?

Screens deposited in PubChem BioAssay by National Center for Advancing Translational Sciences (NCATS).
